Measured values as given in ChEMBL document CHEMBL3988442, “University of Dundee, Small-Polar-MMV Screening Library” (2021).
In all, about 48,000 compounds went through this assay and about 13,000 (27%) showed an effect of 50% or more. This is one part of the list.

Tested on: Wolbachia pipientis
Experiment: Anti-Wolbachia Cell-Based Screen
Format: functional
Parameters: scale not given: in the data most compounds retested in dose-response had high values
Conditions: 5 µM

| Compound | Percent Effect [%] |
| --- | --- |
| COc1nc2c(cc1C(=O)N(C)Cc1n[nH]c3c1CCCC3)CCC2 | -1.669 |
| CNC(=O)NCC1CCC2(CCN(c3ncccn3)CC2)CO1 (configuration not stated) | 88.92 |
| Cn1c(=O)[nH]c2cc(C(=O)OCC(F)F)ccc21 | -3.927 |
| CSc1sc(NC(=O)C2CCCN(C(N)=O)C2)nc1C (configuration not stated) | -0.4613 |
| O=C(NCCN1CCOCC1)c1ccn(-c2ccccc2F)n1 | 7.854 |
| O=C1CN(C(=O)CSC2CCCc3ccccc32)CCN1 (configuration not stated) | -8.523 |
| COCC1CCN(CCCc2cn[nH]c2)CC1 | 0.277 |
| COCCN1CCO[C@H]2CN(C(=O)c3cccs3)C[C@H]21.O=C(O)C(F)(F)F | -7.528 |
| COc1ccc2c(c1)OCC(Cc1cc(C(=O)N3CCCC3)ccn1)C2 (configuration not stated) | 87.9 |
| COc1ccc(OC2CCN(C(=O)c3cnc(C)s3)CC2)cc1 | -7.331 |
| CCc1cnc2c(c1Nc1ccncc1)c(=O)n(C)c(=O)n2C | 1.173 |
| CCc1cc(C(=O)N2CCCC(c3cc(=O)nc4n3CCC4)C2)no1 (configuration not stated) | 113.8 |
| Fc1cnc(N2CCC3(CC2)CN(Cc2ccccn2)CCO3)nc1.O=C(O)C(F)(F)F.O=C(O)C(F)(F)F | 3.828 |
| COc1ncc(C2(O)CCN(Cc3cccs3)CC2)c(OC)n1.Cl | -7.48 |
| CCN(C)c1ncnc2c1CCN(C(=O)c1ccoc1C)CC2.O=C(O)C(F)(F)F | 0.8996 |
| Cc1noc([C@@H]2C[C@H](NS(=O)(=O)Cc3ccccc3)CN2C)n1 | -2.99 |
| COc1ccc(F)c(F)c1CN1CCC2(CC1)[C@H](O)C[C@@H]2OCCN | 1.725 |
| COc1c(CNC2CCOc3ccccc32)c(C(C)C)nn1C (configuration not stated) | -0.8821 |
| CC(CCc1ccccc1)CC(=O)NC1CCN(CC(N)=O)CC1 (configuration not stated) | -10.07 |
| NC(=O)C1CCN(Cc2cccc(NC(=O)c3ccsc3)c2)CC1 | -7.959 |
| Cc1ccc(N2CCC3(CCN(Cc4ccccn4)CC3)CC2)nn1 | 3.728 |
| Cc1ncsc1CN1C[C@@H]2COC[C@]2(C(=O)NCc2ccccn2)C1.O=C(O)C(F)(F)F.O=C(O)C(F)(F)F | -14.61 |

| Compound | Percent Effect [%] |
| --- | --- |
| CCOCc1ncn2c1CN(C(=O)Nc1ccccc1CC)CC2 | 104.8 |
| CC(C)Nc1nc2c(cc1C(=O)NCC1CC1)CCN(CC1CC1)CC2.O=C(O)C(F)(F)F.O=C(O)C(F)(F)F | -7.491 |
| CCCN1CC2(CCN(C)CC2)CC1C(=O)NCCn1cc(C)cn1 (configuration not stated) | 2.434 |
| CC(C)OCCN1CCN(C(=O)c2cc(-n3cccn3)ccn2)CC1 | -9.064 |
| O=C(NCCc1ccncc1)[C@H]1C[C@@H]2CCN(c3nncs3)C[C@H]2O1 | 96.02 |
| CNC(=O)c1csc(-c2ccoc2)n1 | 6.478 |
| O=C(NCC1CCS(=O)(=O)C1)c1ccc2cccc(Cl)c2n1 (configuration not stated) | -11.54 |
| CN1CCOC(CN(C(=O)COc2ccccc2)c2nccs2)C1 (configuration not stated) | 132.7 |
| COc1ccccc1N1CCC(N2CCOC(C(F)(F)F)C2)CC1 (configuration not stated) | 10.11 |
| CCCC(N)CNS(=O)(=O)Cc1cccc(C#N)c1.Cl (configuration not stated) | -1.555 |
| CCC(Nc1nc(CCN)nc2ccccc12)c1cccs1 (configuration not stated) | 21.59 |
| CC(=O)N(c1ccc(C)cc1)c1nc(CN2CCCCC2C)cs1 (configuration not stated) | 5.84 |
| O=C(O)C(F)(F)F.c1cnc(N2Cc3nccn3CC(COc3cccnc3)C2)nc1 (configuration not stated) | 111.9 |
| CC(CNC(=O)N1CCN(c2ncccn2)CC1)Cc1cccs1 (configuration not stated) | -35.53 |
| Cc1ccnc(NC(=O)c2cc(C)oc2C)c1 | 11.88 |
| COc1cc(OC)cc(-c2cc(CN)nc3ccnn23)c1.Cl | 104.2 |
| COC(=O)CCNC(=O)C1CC(=O)N(C2CCCC2)C1 (configuration not stated) | -11.01 |
| COCCN1C[C@@H]2CCCO[C@@H]2[C@H](NC(=O)c2cnccn2)C1.O=C(O)C(F)(F)F | -16.42 |
| Cc1nc(N(C)C)ncc1C(=O)NCCCn1nccc1C1CC1 | -2.183 |
| CC1CN(C)c2ccccc2CN1C(=O)c1ccoc1 (configuration not stated) | -34.7 |
| CC(Oc1ccccc1C(F)(F)F)C(=O)NCC(N)=O (configuration not stated) | -1.247 |
| CO[C@H]1CCN(c2ccc(C)nn2)[C@H]1Cc1cnn(C)c1 | -0.6949 |

| Compound | Percent Effect [%] |
| --- | --- |
| CCN(C)C[C@@H]1CN(S(=O)(=O)c2cccc(Cl)c2)C[C@@H]1CO | 13.86 |
| COc1cccc(CN(C)Cc2nc3c(cnn3C)c(=O)[nH]2)c1OC | 14.32 |
| CN(CCC1CCOCC1)C(=O)C1CCC(=O)N(Cc2ccccn2)C1 (configuration not stated) | 12.01 |
| COc1ncc(C(=O)N2CCCC3(C=Cc4ccccc4O3)CC2)cn1 (configuration not stated) | 1.868 |
| COc1ccc(CN(C)[C@@H]2CN(C(=O)c3cnn(C)c3)C[C@H]2O)cc1 | 88.16 |
| Cn1cccc1C(=O)NCc1cnc2n1CCN(C(=O)c1ccoc1)C2 | -3.453 |
| OC(COCc1ccccc1F)CN1CCc2c(ncn2C2CC2)C1 (configuration not stated) | -3.372 |
| Cn1cc(C(=O)N2CCCC2c2ccc3c(c2)OCCO3)ccc1=O (configuration not stated) | 14.96 |
| Fc1cccc2ncnc(NCCCc3ccncc3)c12 | -47.88 |
| O=C(NCc1cc2n(n1)CCCNC2)C1(c2ccc(Cl)cc2)CCC1 | 14.56 |
| Cc1nnnn1-c1ccc(CC(=O)N2CCOCC(O)C2)cc1 (configuration not stated) | -21.98 |
| CC(NC(=O)CNCCn1cccn1)c1ccc2c(c1)OCCO2 (configuration not stated) | -2.168 |
| Cc1ncsc1-c1nnc(C2CCN(Cc3cccc(F)c3F)CC2)o1 | 117.8 |
| CCOc1ccc(NC(=O)NC2CCc3nc(C)nn3C2)cc1Cl (configuration not stated) | -21 |
| Cc1cc(CSCc2csc(CS(C)(=O)=O)n2)no1 | 97.95 |
| O=C(Nc1ccc(-c2ccccc2)cn1)C1CCCN1C(=O)C1CC1 (configuration not stated) | -4.535 |
| CCN(CC)C(=O)N1CCN(Cc2cnc(C)nc2)[C@H]2CS(=O)(=O)C[C@H]21 | 94.21 |
| COCCN(C)C[C@@H]1CCC[C@@H]2CN(c3cc(OC)ncn3)C[C@@H]21.O=C(O)C(F)(F)F | -6.847 |
| O=C(NCc1cc[nH]n1)NCC(c1ccco1)N1CCCC1 (configuration not stated) | -4.044 |
| Cc1noc(C)c1CN(C)C(=O)NCCOc1ccc(F)cc1F | -11.52 |
| CC(C)(C)C(=O)N1C[C@H](c2ccsc2)[C@H]2CN(Cc3cccs3)CC[C@H]21.Cl | 6.375 |
| CN1CCC/C1=N\S(=O)(=O)c1ccc(NC(=O)Cc2cccs2)cc1 | 91.75 |

| Compound | Percent Effect [%] |
| --- | --- |
| CC(C(=O)NCCOc1cccc(Cl)c1)n1cncn1 (configuration not stated) | -0.6619 |
| CC(C)c1cc(C(=O)N2CCCN(CCCc3ccccc3)CC2)[nH]n1 | 0.07047 |
| CC(C)c1nccn1C1CCCN(C(=O)c2cn3cccnc3n2)C1 (configuration not stated) | 106.5 |
| CCOCC1CN(C(=O)c2ccoc2C)Cc2cnn(C)c21 (configuration not stated) | 98.5 |
| CSCCCN1CCC(c2nnc(Cn3ccnc3)n2C2CC2)CC1 | 14.62 |
| Cc1nc(CCCNC(=O)c2c(F)cccc2Br)n[nH]1 | 89.06 |
| O=C(O)[C@@H]1CCN(C(=O)c2cscn2)[C@@H]1c1ccc(F)cc1 | 132.5 |
| CCOCC1CN(S(=O)(=O)N(C)C)Cc2cnn(C)c21.O=C(O)C(F)(F)F (configuration not stated) | -5.434 |
| CCc1c(C(=O)Nc2ccc(F)c(C(=O)NC)c2)cnn1CC(C)C | 115.2 |
| CC(C)n1nc(CNc2ncccn2)c2c1CN(S(C)(=O)=O)CC2 | 3.209 |
| COCC1CCN(CCOc2ccc(C#N)cc2OC)CC1 | -11.6 |
| CCn1nc2c(cc1=O)CN(c1nc3ccccc3s1)CC2 | 17.49 |
| COc1ccc(NC(=O)Cc2c(C)nc3c(c2C)c(=O)[nH]n3C)cn1 | 22.04 |
| CCN(C(=O)Cc1ccc(NCc2ncc[nH]2)cc1)c1ccccc1 | -2.92 |
| COC(=O)c1cc(OCC2CCC2)cc(C(=O)N[C@H]2CC[C@H](O)CC2)c1 | -10.19 |
| COCc1cc(NCCc2ccc(F)cc2)n2nccc2n1 | -0.9559 |
| Cc1cccc(CN2CCc3ncnc(N4CCCC4)c3CC2)n1.O=C(O)C(F)(F)F | 88.17 |
| COc1ccccc1C(=O)N(C)C1CCN(c2ccccn2)CC1 | 177.1 |
| CN(C)S(=O)(=O)N1CCN(C(=O)c2ccc3ccn(C)c3c2)CC1 | 5.412 |
| COc1c(CNC2CCc3cc(C)ccc32)c(C)nn1C (configuration not stated) | 196.3 |
| Cc1ncnc2c1CCN(C(=O)c1ccncc1F)CC2.O=C(O)C(F)(F)F | -20.75 |
| COC(CNC(=O)N1CCC(n2cncn2)CC1)c1ccccc1 (configuration not stated) | 1.274 |

| Compound | Percent Effect [%] |
| --- | --- |
| Cc1ccc(CNC2CCCc3c2cnn3C)s1.Cl (configuration not stated) | 1.48 |
| O=C(O)c1cccn1-c1ccc2c(c1)OCCO2 | 96.33 |
| COc1cccc(CN2CCC(c3cc(O)nc(C)n3)C2)c1.O=C(O)CC(O)(CC(=O)O)C(=O)O (configuration not stated) | -8.452 |
| Cc1csc2ncc(-c3ccnc(N4CCCC[C@@H]4CO)n3)c(=O)n12 | 6.094 |
| O=C(O)c1cnc(-c2cccc3c2CCNC3)c(Cl)c1 | 123.8 |
| Cc1n[nH]c(SCC(=O)NC(c2ccncc2)C(C)C)n1 (configuration not stated) | 1.831 |
| Cc1occc1CNC(=O)C1(C)CCCN1C(=O)c1ccccc1 (configuration not stated) | -1.558 |
| Cn1ncnc1NCc1ccc(Cl)cc1 | 106 |
| Cc1nc(O)cc(C2CCN(Cc3cccc(F)c3F)C2)n1.O=C(O)CC(O)(CC(=O)O)C(=O)O (configuration not stated) | -5.944 |
| Cc1cc(-c2ccc(=O)n(CCNC(=O)C3CCCCC3)n2)c(C)o1 | 127.3 |
| CC(OCC(F)(F)F)C(=O)NCCN(C)C (configuration not stated) | -5.396 |
| CCc1ncc(C(=O)N2CC(Oc3ccccc3Cl)C2)cn1 | 4.007 |
| Cc1cc(C(=O)Nc2ccc(OCC3CCOCC3)cc2)[nH]n1 | 0.7277 |
| CCCn1[nH]cc/c1=N\C(=O)CN1CCc2cnc(CC)nc2C1 | 1.642 |
| Cc1csc(C2CCCCN2C(=O)c2cnn3ccc(C)nc23)n1 (configuration not stated) | 2.073 |
| CCOCc1ccccc1NC(=O)NC1CCN(C(=O)OCC)CC1 | 14.37 |
| CCOC(=O)c1ccccc1NC(=O)CN(C)Cc1ccccc1Cl.O=C(O)C(=O)O | 16.66 |
| CCC[C@@H]1CN(Cc2nnc(-c3cccc(F)c3)o2)C[C@H]1NC(C)=O | -4.818 |
| Cc1cc(C(=O)N2CCc3[nH]nc(-c4ccc5c(c4)OCO5)c3C2)no1 | -8.548 |
